Source: PubChem
Tau fibril ThT – qHTS for Inhibitors of Tau Fibril Formation, Thioflavin T Binding. Microtubule-associated protein tau (Homo sapiens), P10636. recombinant tau K18 P301L, heparin-induced fibrillization, ThT fluorescence. Potency, µM (titrated, usually from 57.4 µM), inactives show at the highest dose activity, negative = inhibition, actives largely listed as inhibitors. actives 2.1% (n = 270,000). AID 1460, 2008; also: potency is read from the fitted curve at half-maximal effect; nearly all actives have a fitted effect of over 55% in size
Target sequence (P10636 561-689 P618L limits assumed): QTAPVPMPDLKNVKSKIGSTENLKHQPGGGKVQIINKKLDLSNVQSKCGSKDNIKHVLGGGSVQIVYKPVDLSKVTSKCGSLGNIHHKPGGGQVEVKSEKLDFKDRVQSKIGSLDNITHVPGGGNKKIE
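Using a mix of unlabeled (15 uM) and Alexa 594-labeled (0.24 uM) tau K18 P301L, heparin-triggered fibrillization over 6 hr at 37 C was scored by ThT fluorescence.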
G9a block – qHTS Assay for Inhibitors of Histone Lysine Methyltransferase G9a; Histone-lysine N-methyltransferase EHMT2 (Homo sapiens), Q96KQ7; G9a H3K9 monomethylation, AlphaScreen, 2 h; Potency, µM (doses to about 102 µM), inactives show top-dose activity, negative = inhibition, actives largely listed as inhibitors; actives 8.8% (n = 350,000); AID 504332, 2011; also: potency is read from the fitted curve at half-maximal effect; nearly all actives have a fitted effect of over 75% in size
Target sequence (Q96KQ7 913-1193 limits assumed): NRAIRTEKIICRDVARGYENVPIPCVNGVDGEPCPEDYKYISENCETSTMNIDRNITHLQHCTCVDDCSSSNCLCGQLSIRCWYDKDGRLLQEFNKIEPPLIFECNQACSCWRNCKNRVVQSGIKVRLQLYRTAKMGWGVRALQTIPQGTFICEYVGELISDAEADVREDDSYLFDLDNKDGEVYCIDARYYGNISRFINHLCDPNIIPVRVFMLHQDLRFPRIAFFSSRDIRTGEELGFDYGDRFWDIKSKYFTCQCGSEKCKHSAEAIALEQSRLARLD
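Readings reflect AlphaScreen signal from monomethyl-H3K9 antibody detection. HMT at 20 nM; substrate b-H3K9 500 nM; cofactor SAM 20 uM; 2 h RT reaction; compounds tested as titrations in qHTS with 15 min preincubation.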
FBPA coupling cs – qHTS Assay for Inhibitors of Fructose-1,6-bisphosphate Aldolase from Giardia Lamblia: Coupling assay counterscreen | coupling enzyme system counterscreen, AmpLite Red fluorescence | activity change, negative = inhibition, % at 58.2 µM, hits read low | actives 0.67% (n = 290,000); in the data active = activity change below about -30%
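Final compound at 57.5 uM, incubated 10 min at RT with coupling enzyme reagent (glyceraldehyde-3-phosphate), then 20 min with substrate and AmpLite Red detection. Fluorescence read at 525/598 nm; tests interference with the coupling assay, not aldolase inhibition.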
Tau fluor counter – Counterscreen qHTS for Inhibitors of Tau Fibril Formation, Fluorescence Polarization; tau K18 P301L Alexa594 fluorescence, heparin fibrillization; Potency, µM (titrated, usually from 57.7 µM), inactives show at the highest dose activity change, negative = decrease; AID 1463, 2008; actives 0.93% (n = 280,000); also: potency is read from the fitted curve at half-maximal effect; nearly all actives have a fitted effect of over 55% in size
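Human tau K18 P301L (15 uM unlabeled, 0.24 uM Alexa 594-labeled) in 100 mM sodium acetate pH 7 with 20 uM heparin, 6 hr at 37 C. ThT 30 uM added, 1 hr ambient; Alexa 594 FP and total fluorescence read at 555/632 nm.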
Tau FP inhib – qHTS for Inhibitors of Tau Fibril Formation, Fluorescence Polarization | Microtubule-associated protein tau (Homo sapiens), P10636 | K18 P301L tau heparin fibrillization, Alexa594 FP, 6 h | Potency, µM (highest dose often 57.7 µM), inactives show top-dose activity, negative = inhibition, most hits filed as inhibitors | actives 0.39% (n = 280,000) | AID 1468, 2008; also: potency is read from the fitted curve at half-maximal effect; nearly all actives have a fitted effect of over 55% in size
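Human tau K18 […] P301L fragment, 15 uM unlabeled plus 0.24 uM Alexa 594-labeled tau (final), with compound and 20 uM heparin in 100 mM sodium acetate pH 7; 6 hr at 37 C, then Alexa 594 FP read.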
Sfp PPTase inh – qHTS Assay for Inhibitors of Bacillus subtilis Sfp phosphopantetheinyl transferase (PPTase) | 4'-phosphopantetheinyl transferase ffp (Bacillus subtilis), Q9F4F7 | Biochemical Sfp PPTase activity, qHTS | Potency, µM, for the others: largest response in the series, negative = inhibition, most hits filed as inhibitors | actives 3.5% (n = 310,000) | AID 1490, 2009;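 also: the enzyme is Sfp with the accession as filed and its product quenches rhodamine fluorescence; potency is read from the fitted curve at half-maximal effect; 0% = enzyme reaction without inhibitor and -100% = no enzyme wells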
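Buffer: 50 mM Hepes-Na pH 7.6, 10 mM MgCl2, 0.01% Nonidet P-40, 0.01% BSA. Enzyme 15 nM, pre-exposed to compound 15 min; substrates then added and fluorescence change tracked over 30 min.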
* hit, by the source's call; ? = inconclusive; . = not tested or not shown; [ ] = another dose, or the depositor's remark. An excerpt weighted towards active compounds, which were near 11% of everything screened. Unless noted, calls follow the shape of the dose curve; as a rule, active = well fitted curve in the direction sought with a large enough effect; inconclusive = small, poorly fitted or top-dose-only effect, or another doubt; inactive = no such curve, though single readings can be large; an effect the other way counts as inactive or inconclusive. Unless noted, % is scaled to controls: 0 for no effect and ±100 for the full control effect.

SMILES	Tau fibril ThT	G9a block	FBPA coupling cs	Tau fluor counter	Tau FP inhib	Sfp PPTase inh
COc1cccc(Nc2sc(C(=O)c3ccc(Cl)cc3)c(N)c2C(=O)NCCc2ccc(OC)c(OC)c2)c1	6%	10µM*	.	-2%	-5%	.
CCN1C(=O)/C(=C\c2cccn2-c2ccc([N+](=O)[O-])cc2)N(CC)C1=S	-2%	9%[59 µM]	1	-8%	-2%	13%
Cc1ccc(-c2cc(C(=O)Nc3cccnc3)c3ccccc3n2)o1	?	8.9µM*	-1	-3%	-4%	?
Cc1ccc(C)c2[nH]c(=O)c(CN(Cc3ccco3)C(=S)NCC3CCCO3)cc12 (stereo unspecified)	?	40µM*	1	-15%	-10%	-18%
O=S(=O)(Nc1cccc(Cl)c1)c1ccc2oc(=S)[nH]c2c1	-13%	25µM*	12	-9%	2%	11%
CN(C)c1ccc(-c2nc(-c3ccco3)no2)cc1[N+](=O)[O-]	13%	7%[59 µM]	.	1%	-7%	.
Cc1ccc(-c2cc(C(=O)NCCc3ccccc3)c3c(-c4ccc(C)cc4)[nH]nc3n2)cc1	5%	-2%[59 µM]	.	-9%	-11%	.
O=C(CCN1CCN(c2ccccc2F)CC1)Nc1ccccc1F	-2%	20%	1	3%	7%	9%
Cc1c(C(=O)N2CCC(C)CC2)c(S(=O)(=O)Nc2ccc(OC(F)(F)F)cc2)c(C)n1C	-13%	10%[12.7 µM]	.	-16%	-4%	.
CCNc1nc(NCC)nc(N/N=C/c2ccc(O)c(O)c2)n1	?	40µM*	-4	?	4%	50µM*
COC(=O)/C=C/CC(C)OS(N)(=O)=O (stereo unspecified)	.	2%	2	.	.	21%
Cc1ccc(NC(=O)c2ccc(N/N=C/c3cccc(O)c3)c([N+](=O)[O-])c2)cc1	1.6µM*	.	2	?	2%	-4%
N#C/C(C(=O)NCc1ccco1)=C1/SC=C(c2ccccc2)N1c1ccccc1	-3%	16µM*	0	9%	3%	0%
O=C(Nc1ccccc1Br)c1ccc(N2CCCC2=O)cc1	.	1%[0.501 µM]	.	.	.	.
COc1ccc(CCNC(=O)CCc2c(C)nc3c4cccnc4nn3c2C)cc1OC	-4%	-2%[59 µM]	.	-7%	-13%	.
CCOC(=O)C(NC(C)=O)(N1CCOCC1)C(F)(F)F (stereo unspecified)	?	16%	-1	-7%	?	22%
O=C1CCC2S/C(=C/Nc3ccc(C(F)(F)F)cc3)C(=O)N12 (stereo unspecified)	?	?	-3	?	-9%	22µM*
Cc1c(-c2cc(C(=O)O)c3ccccc3n2)cnn1C	-7%	45µM*	0	-1%	6%	13%
Cc1cccc(NC(=O)C2C3C=CC(O3)C2C(=O)O)c1 (stereo unspecified)	.	28µM*	4	.	.	3%
C[N+](C)(C)CCOC(=O)C1(c2ccccc2)CCCC1	-10%	3.5µM*	1	-9%	1%	14%
COc1ccc(-c2cc(=O)c3c(OC)c(OC)c(OC)cc3o2)cc1OC	.	.	-1	.	.	2%
COC(=O)/C=C1\S/C(=N/NC(=O)c2ccccc2)NC1=O	?	?	0	-3%	?	-5%
O=C(/C=C/c1ccc(Br)o1)NCCCN1CCOCC1	?	22µM*	-7	-17%	-12%	18µM*
COC(=O)c1ccc(CNCC(=O)Nc2ccc(C(=O)OC)cc2)cc1	4%	-35%[59 µM]	-4	-1%	-2%	-1%
CCOC(=O)N/N=C/c1ccc(C)o1	3%	11%	3	4%	2%	26%
SMILES	Tau fibril ThT	G9a block	FBPA coupling cs	Tau fluor counter	Tau FP inhib	Sfp PPTase inh
O=C(CSc1ccc(-c2cccs2)nn1)c1cccs1	?	?	-11	-30%	-4%	9%
Clc1ccccc1/C=N/N1CCN(Cc2ccccc2)CC1	.	24%[0.501 µM]	-1	.	.	-10%
COc1ccc(CNc2nc3c(-c4ccc(C)cc4)nnn3c3ccccc23)cc1	-6%	-29%[59 µM]	.	-18%	-13%	.
CN(C)S(=O)(=O)c1ccc(C(=O)NCCN2C(=O)S/C(=C\c3cccnc3)C2=O)cc1	2%	-23%[59 µM]	-11	3%	-3%	40µM*
CCOc1ccccc1CNC(=O)c1cccn1-c1nnc(N2CCCC2)s1	7%	8%[59 µM]	.	9%	4%	.
C=CCn1c(Cc2cccs2)nnc1SCC(=O)c1ccc2ccccc2c1	?	28µM*	1	-14%	4%	-16%
Cc1[nH]c2ccccc2c1[C@H]1[C@@H](CC#N)C1(C)C	-2%	?	-46*	?	?	?
CSC1=NC2(CCN(C(=O)NC3CCCCC3)CC2)N=C1c1ccc(C)cc1	-11%	9%[59 µM]	.	-8%	-4%	.
COc1cccc(C(c2c(N)[nH]c(=S)[nH]c2=O)c2c(N)[nH]c(=S)[nH]c2=O)c1	.	.	-4	-6%	-1%	79µM*
CCN(CC(=O)Nc1ccc(NC(C)=O)cc1)C(=O)/C=C/c1cn(-c2ccccc2)nc1-c1cccs1	.	32µM*	.	.	.	.
Cc1cccc(NC(=O)NCc2ccc3c(c2)cc(C)n3C)c1	0%	?	-22	-14%	6%	50µM*
O=C(CN(C(=O)c1csnn1)c1ccccc1Cl)NC1CCCC1	.	5%	1	.	.	20%
CCS(=O)(=O)C1=NSC2=NC(=O)/C(=C\c3ccc(OS(=O)(=O)c4ccccc4)c(OC)c3)C(=N)N21	.	40µM*	7	.	.	-11%
Cn1nc(C(=O)NCc2cccc(Cl)c2)c2c1-c1ccccc1SC2	10%	-23%[59 µM]	.	3%	2%	.
O=C(/C=C/c1ccc(/C=C/C(=O)Nc2ccc(C3=NCCN3)cc2)cc1)Nc1ccc(C2=NCCN2)cc1	.	.	-1	.	.	?
CC1CCc2sc3c(c2C1)c(=O)n(CC(=O)O)c(=O)n3Cc1ccc(Cl)cc1 (stereo unspecified)	.	8%[0.501 µM]	3	.	.	-29%
C=CC[n+]1c(C)csc1Nc1ccc(C)cc1	-9%	50µM*	0	-14%	10%	26%
